Source: PubChem BioAssay
“And” between values parts separate entries of the source, which are not always exact repeats. Equal entries are not always repeated. The source made the active and inactive calls.

Key:
[1] = test system: PRMT1 (protein arginine N-methyltransferase 1); test: small molecules binding arginine methyltransferase PRMT1 – biochemical, small-molecule microarray, 635 nm fluorescence, primary screen (AID 1088); settings: higher = more signal;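 note: binding of Prmt1 protein to compounds spotted on small-molecule microarray slides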
[2] = growth effects on S. cerevisiae YJM789 – YJM789 clinical isolate, OD600, 24 h, basal, primary screen (AID 1089); settings: higher = more signal, called active from +8 up or from −8 down;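 note: growth of clinical yeast isolate S. cerevisiae YJM 789 seeded 1000 cells per well; test concentration not given here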
[3] = S. pombe growth modifiers, basal conditions – strain 972, OD600, 24 h, no modulator, primary screen (AID 1090);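 note: basal condition with compound alone and no growth modifier present; test concentration not given here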; settings: S. pombe 972 growth, higher = more signal, called active from +8 up or from −8 down
[4] = budding yeast growth modifiers under rapamycin – strain BY4716, OD600, 96 h, primary screen (AID 1091); note: test concentration not given here; settings: S. cerevisiae BY4716 + rapamycin, higher = more signal, called active from +8 up or from −8 down
[5] = biological target: Torsin-1A-interacting protein 2 (Homo sapiens) (UniProt Q8NFQ8); test: small molecules binding lysate-expressed LULL1 – cell lysate, human LULL1 lysate, 635/667 nm fluorescence, primary screen (AID 1092); settings: small-molecule microarray, hLULL1 lysate binding, 635 nm fluorescence; higher = more signal;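 note: probe is lysate of COS7 cells overexpressing human LULL1; score merges per-feature 667 nm fluorescence with signal-to-noise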
Chain of Torsin-1A-interacting protein 2 (Homo sapiens) (Q8NFQ8 whole entry, looked up): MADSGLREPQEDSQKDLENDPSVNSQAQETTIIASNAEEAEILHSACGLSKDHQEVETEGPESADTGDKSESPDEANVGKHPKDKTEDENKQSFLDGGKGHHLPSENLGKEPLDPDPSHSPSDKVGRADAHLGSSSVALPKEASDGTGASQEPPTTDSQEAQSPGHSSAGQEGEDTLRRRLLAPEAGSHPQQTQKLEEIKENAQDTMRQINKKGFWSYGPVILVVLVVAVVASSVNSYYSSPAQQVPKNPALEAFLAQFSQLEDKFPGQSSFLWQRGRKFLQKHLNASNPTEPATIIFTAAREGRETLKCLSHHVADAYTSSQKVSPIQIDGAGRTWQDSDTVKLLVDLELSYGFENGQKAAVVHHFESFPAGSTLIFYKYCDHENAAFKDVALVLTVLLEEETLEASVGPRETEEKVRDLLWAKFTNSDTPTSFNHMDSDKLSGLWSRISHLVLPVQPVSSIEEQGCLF

[6] = optical density change of DRC41 E. coli – strain DRC41, OD650, 24 h, E. coli filamentation project, primary screen (AID 1093);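 note: MC1000 strain lacking acrAB efflux and sulA so SOS filamentation is blocked; test concentration not given here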; settings: E. coli DRC41 growth, higher = more signal, called active from +8 up or from −8 down
[7] = probe aLefty2 binding to arrayed compounds – biochemical, biotinylated probe, 635/667 nm fluorescence, primary screen (AID 1094); settings: small-molecule microarray, higher = more signal;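 note: score merges spot fluorescence near 667 nm with spot signal-to-noise ratio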
[8] = test system: Noggin (protein binding on small-molecule microarray); test: small molecules binding Noggin protein – biochemical, 635/667 nm fluorescence, primary screen (AID 1095); settings: 635 nm fluorescence, higher = more signal;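 note: score merges 667 nm feature fluorescence with signal to noise over triplicate slides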
[9] = biological target: Neurogenic locus notch homolog protein 3 (Homo sapiens) (UniProt Q9UM47); test: small molecules binding NOTCH3 protein – biochemical, 635/667 nm fluorescence, primary screen (AID 1096); settings: small-molecule microarray, 635 nm fluorescence, higher = more signal
Chain of Neurogenic locus notch homolog protein 3 (Homo sapiens) (Q9UM47 whole entry, looked up): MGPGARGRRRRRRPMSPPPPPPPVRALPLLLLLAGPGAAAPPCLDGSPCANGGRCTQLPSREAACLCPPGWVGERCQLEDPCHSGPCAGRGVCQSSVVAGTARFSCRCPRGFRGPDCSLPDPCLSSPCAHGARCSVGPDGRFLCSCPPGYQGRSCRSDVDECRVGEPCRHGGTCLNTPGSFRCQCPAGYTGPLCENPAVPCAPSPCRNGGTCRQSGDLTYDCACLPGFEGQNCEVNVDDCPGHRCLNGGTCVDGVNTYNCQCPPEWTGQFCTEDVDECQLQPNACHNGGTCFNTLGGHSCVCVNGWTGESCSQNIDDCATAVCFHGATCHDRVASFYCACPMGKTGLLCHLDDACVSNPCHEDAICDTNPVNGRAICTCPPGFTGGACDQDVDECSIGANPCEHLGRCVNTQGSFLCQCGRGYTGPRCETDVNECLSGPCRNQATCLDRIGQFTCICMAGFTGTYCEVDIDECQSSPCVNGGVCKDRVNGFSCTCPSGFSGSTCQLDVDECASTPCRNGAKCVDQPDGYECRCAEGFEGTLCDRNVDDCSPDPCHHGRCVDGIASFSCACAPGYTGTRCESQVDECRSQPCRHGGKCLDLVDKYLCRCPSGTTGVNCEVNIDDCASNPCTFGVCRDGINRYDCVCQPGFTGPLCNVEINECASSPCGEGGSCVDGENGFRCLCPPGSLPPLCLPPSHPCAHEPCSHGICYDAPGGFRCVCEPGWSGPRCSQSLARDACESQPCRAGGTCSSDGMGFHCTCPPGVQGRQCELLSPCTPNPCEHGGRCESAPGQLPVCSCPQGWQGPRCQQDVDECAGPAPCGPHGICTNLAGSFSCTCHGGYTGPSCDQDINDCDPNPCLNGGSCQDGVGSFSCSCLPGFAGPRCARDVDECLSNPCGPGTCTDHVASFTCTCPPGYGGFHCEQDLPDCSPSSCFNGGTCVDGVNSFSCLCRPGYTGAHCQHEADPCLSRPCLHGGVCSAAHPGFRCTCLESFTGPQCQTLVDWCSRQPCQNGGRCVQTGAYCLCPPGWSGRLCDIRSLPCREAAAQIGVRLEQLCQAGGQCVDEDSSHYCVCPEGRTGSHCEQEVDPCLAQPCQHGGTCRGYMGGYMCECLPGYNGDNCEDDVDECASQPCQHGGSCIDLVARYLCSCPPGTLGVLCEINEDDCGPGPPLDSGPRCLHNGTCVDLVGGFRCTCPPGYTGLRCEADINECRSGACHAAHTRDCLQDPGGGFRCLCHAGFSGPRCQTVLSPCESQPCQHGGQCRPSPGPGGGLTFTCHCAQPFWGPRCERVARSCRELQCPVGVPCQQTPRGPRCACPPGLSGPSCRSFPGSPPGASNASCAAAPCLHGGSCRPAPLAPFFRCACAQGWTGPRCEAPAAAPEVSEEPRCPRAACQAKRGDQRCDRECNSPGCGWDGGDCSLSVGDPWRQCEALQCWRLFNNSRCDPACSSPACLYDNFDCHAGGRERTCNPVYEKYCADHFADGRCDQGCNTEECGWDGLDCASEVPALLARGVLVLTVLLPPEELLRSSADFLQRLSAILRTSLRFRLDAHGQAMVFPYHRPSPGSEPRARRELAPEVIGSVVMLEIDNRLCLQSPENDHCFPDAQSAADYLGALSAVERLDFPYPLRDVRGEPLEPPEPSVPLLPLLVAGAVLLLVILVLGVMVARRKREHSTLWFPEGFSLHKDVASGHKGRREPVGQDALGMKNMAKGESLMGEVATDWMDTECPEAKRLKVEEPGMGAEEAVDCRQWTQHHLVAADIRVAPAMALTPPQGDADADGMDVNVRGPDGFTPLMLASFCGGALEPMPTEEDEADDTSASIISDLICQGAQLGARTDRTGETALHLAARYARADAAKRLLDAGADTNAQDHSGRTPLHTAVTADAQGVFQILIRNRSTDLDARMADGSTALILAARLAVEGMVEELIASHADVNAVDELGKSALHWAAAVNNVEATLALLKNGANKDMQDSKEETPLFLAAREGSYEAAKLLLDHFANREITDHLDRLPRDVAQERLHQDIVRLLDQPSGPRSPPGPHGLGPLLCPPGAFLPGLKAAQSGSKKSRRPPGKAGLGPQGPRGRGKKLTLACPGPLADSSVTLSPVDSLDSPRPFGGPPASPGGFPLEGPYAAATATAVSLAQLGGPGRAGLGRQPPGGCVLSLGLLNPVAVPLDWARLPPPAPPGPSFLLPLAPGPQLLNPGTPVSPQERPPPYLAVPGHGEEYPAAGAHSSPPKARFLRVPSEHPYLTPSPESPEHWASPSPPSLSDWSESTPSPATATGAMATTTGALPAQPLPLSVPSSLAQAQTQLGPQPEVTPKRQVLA

[10] = probe aEGFR binding to arrayed compounds – biochemical, biotinylated probe, 635/667 nm fluorescence, primary screen (AID 1097); settings: small-molecule microarray, higher = more signal;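 note: probe is a biotinylated anti-EGFR antibody binding compounds printed on slides; score combines fluorescence near 667 nm and signal to noise of each spot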
[11] = test system: Plasmodium falciparum Sir2 (PF13_0152, Sir2A); test: Plasmodium falciparum Sir2A binding compounds – biochemical, small-molecule microarray, 635 nm fluorescence, primary screen (AID 1098); settings: fluorescence 635 nm, higher = more signal;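 note: score merges spot fluorescence intensity with its signal-to-noise ratio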
[12] = probe aDKK1 binding to arrayed compounds – biochemical, biotinylated probe, 635/667 nm fluorescence, primary screen (AID 1099); settings: small-molecule microarray, higher = more signal;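 note: score merges 667nm spot fluorescence with signal to noise across triplicate slides; reference of the scale not given here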
[13] = probe aCHRDL2 binding to arrayed compounds – biochemical, biotinylated probe, 635/667 nm fluorescence, primary screen (AID 1100); settings: small-molecule microarray, higher = more signal
[14] = change in splice reporter luminescence, either direction, cell-based, HEK293, spliceosome inhibition project, primary screen (AID 1101); settings: HEK293 splicing luciferase reporter, 24 h, higher = more signal, called active from +8 up or from −8 down;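 note: HEK293 cells carrying a splicing-competent luciferase reporter gene; test concentration not given here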
[15] = biological target: Fibroblast growth factor 10 (Homo sapiens) (UniProt O15520); test: compounds binding fibroblast growth factor 10 – biochemical, small-molecule microarray, 635 nm fluorescence, primary screen (AID 1102); settings: FGF10 binding, fluorescence 635 nm, higher = more signal
Chain of Fibroblast growth factor 10 (Homo sapiens) (O15520 whole entry, looked up): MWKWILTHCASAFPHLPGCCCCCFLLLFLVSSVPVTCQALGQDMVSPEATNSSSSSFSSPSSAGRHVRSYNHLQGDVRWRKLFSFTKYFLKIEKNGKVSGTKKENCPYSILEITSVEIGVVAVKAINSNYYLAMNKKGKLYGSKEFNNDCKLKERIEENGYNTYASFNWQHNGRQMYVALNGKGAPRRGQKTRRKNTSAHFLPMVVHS

[16] = test system: glycogen synthase kinase-3 (GSK3A per assay name; protocol says GSK3B); test: compounds binding glycogen synthase kinase-3 – biochemical, small-molecule microarray, 635 nm fluorescence, GSK3A, primary screen (AID 1103); settings: fluorescence 635 nm, higher = more signal; note: the record names both GSK3A and GSK3B
[17] = biological target: Epidermal growth factor receptor (Homo sapiens) (UniProt P00533); test: compounds binding epidermal growth factor receptor – biochemical, small-molecule microarray, 635 nm fluorescence, primary screen (AID 1104); settings: EGFR binding, higher = more signal;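 note: score merges 667 nm emission intensity with spot signal to noise over triplicate slides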
Chain of Epidermal growth factor receptor (Homo sapiens) (P00533 whole entry, looked up): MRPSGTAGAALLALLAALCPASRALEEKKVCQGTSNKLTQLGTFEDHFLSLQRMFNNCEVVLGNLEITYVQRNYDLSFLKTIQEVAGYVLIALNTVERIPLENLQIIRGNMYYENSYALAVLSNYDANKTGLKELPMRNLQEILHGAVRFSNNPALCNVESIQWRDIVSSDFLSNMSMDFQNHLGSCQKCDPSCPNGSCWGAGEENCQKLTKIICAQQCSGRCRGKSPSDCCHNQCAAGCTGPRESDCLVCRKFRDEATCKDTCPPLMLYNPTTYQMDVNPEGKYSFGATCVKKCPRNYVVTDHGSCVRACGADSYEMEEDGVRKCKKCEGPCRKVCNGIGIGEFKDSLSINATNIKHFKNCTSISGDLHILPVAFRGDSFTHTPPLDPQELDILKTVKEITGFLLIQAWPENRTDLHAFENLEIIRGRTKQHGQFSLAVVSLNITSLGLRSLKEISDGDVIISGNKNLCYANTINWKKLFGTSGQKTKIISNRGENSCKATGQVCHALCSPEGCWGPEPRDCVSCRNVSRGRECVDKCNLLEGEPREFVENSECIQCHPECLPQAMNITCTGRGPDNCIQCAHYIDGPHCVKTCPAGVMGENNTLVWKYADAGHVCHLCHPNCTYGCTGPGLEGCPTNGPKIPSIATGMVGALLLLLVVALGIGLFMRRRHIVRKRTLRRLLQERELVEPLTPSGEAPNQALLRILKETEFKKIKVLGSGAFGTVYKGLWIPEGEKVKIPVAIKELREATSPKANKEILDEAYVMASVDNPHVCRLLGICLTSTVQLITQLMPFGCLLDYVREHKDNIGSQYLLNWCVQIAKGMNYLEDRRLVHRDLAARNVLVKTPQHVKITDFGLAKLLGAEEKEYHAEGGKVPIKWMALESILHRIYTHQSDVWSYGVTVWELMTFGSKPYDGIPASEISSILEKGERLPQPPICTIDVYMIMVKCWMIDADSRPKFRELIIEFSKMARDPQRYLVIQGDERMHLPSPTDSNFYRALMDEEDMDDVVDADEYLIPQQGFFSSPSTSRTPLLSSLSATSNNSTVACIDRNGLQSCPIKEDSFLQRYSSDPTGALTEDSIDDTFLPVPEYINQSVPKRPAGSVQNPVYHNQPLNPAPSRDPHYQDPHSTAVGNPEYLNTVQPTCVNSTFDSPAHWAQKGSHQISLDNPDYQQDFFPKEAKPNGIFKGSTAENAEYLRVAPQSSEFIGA

[18] = biological target: Follistatin-related protein 3 (Homo sapiens) (UniProt O95633); test: compounds binding follistatin-related protein 3 – biochemical, small-molecule microarray, 635 nm fluorescence, primary screen (AID 1105); settings: FSTL3 binding, higher = more signal;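 note: score merges emission near 667 nm and signal to noise per printed spot across three slides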
Chain of Follistatin-related protein 3 (Homo sapiens) (O95633 whole entry, looked up): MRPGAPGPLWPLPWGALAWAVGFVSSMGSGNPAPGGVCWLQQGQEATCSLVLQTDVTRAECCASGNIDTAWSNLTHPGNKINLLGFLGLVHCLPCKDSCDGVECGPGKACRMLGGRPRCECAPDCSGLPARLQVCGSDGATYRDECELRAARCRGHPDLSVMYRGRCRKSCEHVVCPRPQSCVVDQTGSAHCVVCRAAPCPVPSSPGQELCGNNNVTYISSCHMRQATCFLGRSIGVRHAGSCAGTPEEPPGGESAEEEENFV

[19] = biological target: Dickkopf-related protein 1 (Homo sapiens) (UniProt O94907); test: small molecules binding DKK1 protein – biochemical, small-molecule microarray, 635 nm fluorescence scan, primary screen (AID 1106); settings: higher = more signal;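 note: score merges emission near 667 nm with signal to noise over three replicate slides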
Chain of Dickkopf-related protein 1 (Homo sapiens) (O94907 whole entry, looked up): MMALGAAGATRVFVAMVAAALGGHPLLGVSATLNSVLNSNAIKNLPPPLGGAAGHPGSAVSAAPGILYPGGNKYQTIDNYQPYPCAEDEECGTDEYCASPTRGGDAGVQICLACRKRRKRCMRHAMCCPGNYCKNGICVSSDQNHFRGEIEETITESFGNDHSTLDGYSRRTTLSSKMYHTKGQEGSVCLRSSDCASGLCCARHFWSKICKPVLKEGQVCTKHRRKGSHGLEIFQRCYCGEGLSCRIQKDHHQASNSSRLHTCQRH

[20] = test system: Inhibin beta A chain (activin A); test: small molecules binding activin A – biochemical, small-molecule microarray, 635 nm fluorescence scan, primary screen (AID 1107); settings: INHBA, higher = more signal;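 note: mouse activin A protein probed at 4.33 µg/mL on printed slides; score merges bound-protein fluorescence near 667 nm with spot signal-to-noise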

| SMILES | composite z-score [1] | z-score [2] | z-score [3] | z-score [4] | composite z-score [5] | z-score [6] | composite z-score [7] | composite z-score [8] | composite z-score [9] | composite z-score [10] | composite z-score [11] | composite z-score [12] | composite z-score [13] | z-score [14] | composite z-score [15] | composite z-score [16] | composite z-score [17] | composite z-score [18] | composite z-score [19] | composite z-score [20] |
| --- | --- | --- | --- | --- | --- | --- | --- | --- | --- | --- | --- | --- | --- | --- | --- | --- | --- | --- | --- | --- |
| C=CCN(C(=O)C1N(CCOCCO)C(=O)C2C(C(=O)O)C3C=CC21O3)C(C)(C)C (stereo not given) | -1.26 and -0.124 | -0.419 (inactive) and -0.683 (inactive) | -0.378 (inactive) and -0.505 (inactive) | -0.357 (inactive) and -0.658 (inactive) | -1.29 and -1.44 | 0.389 (inactive) and 0.267 (inactive) | -0.251 and -0.197 | -2.02 and -1.83 | -1.49 and -0.757 | -0.323 and -0.241 | 1.73 and -1.59 | -0.128 and -0.31 | 0.867 and 0.619 | -0.235 (inactive) and 0.32 (inactive) | -1.8 and -1.24 | -1.76 and -0.852 | -2.23 and -1.56 | -2.47 and -1.69 | -2.47 and -1.32 | -1.84 and -3.28 |
| C#CCCCON=C1C[C@@H](O)[C@@H](O)[C@@H]2[C@@H]3C(=O)N(C4CCCCC4)C(=O)[C@@H]3CC[C@H]12 | 0.589 | -0.177 (inactive) | -0.539 (inactive) | -0.193 (inactive) | 1 | 0.318 (inactive) | 0.0103 | 0.417 | 0.71 | -0.0842 | 0.72 | 0.149 | -0.0642 | -0.285 (inactive) | 0.402 | 0.355 | 0.217 | 0.348 | 0.0938 | 0.24 |
| C=CCN(CCCCC)C(=O)C1N(CCOCCO)C(=O)C2C(C(=O)O)C3C=CC21O3 (stereo not given) | -1.77 and -0.751 | 0.322 (inactive) and 0.513 (inactive) | 0.0056 (inactive) and 0.398 (inactive) | 0.912 (inactive) and 1.09 (inactive) | 0.0037 and 0.198 | -0.45 (inactive) and -0.546 (inactive) | -0.0617 and -0.142 | -1.17 and -2.1 | -0.574 and -1.05 | -0.275 and -0.367 | 0.128 and 1.72 | -0.344 and -0.208 | 0.77 and 0.925 | 0.8 (inactive) and 1.24 (inactive) | -1.48 and -1.61 | -1.97 and -0.615 | -1.74 and -1.79 | -1.54 and -1.58 | -2.58 and -3.23 | -1.97 and -1.95 |
| CC[C@@H]1C(Sc2ccccc2)C(C(=O)O)[C@H](c2ccc(C)cc2)N1S(=O)(=O)c1ccc(C)cc1 (stereo not given in full) | 1.25 and 1.49 | -0.768 (inactive) and -2.59 (inactive) | 0.796 (inactive) and -0.975 (inactive) | -0.451 (inactive) and -0.576 (inactive) | 2.66 and 3.19 | -0.889 (inactive) and -0.743 (inactive) | 0.149 and -0.0615 | -0.0727 and -0.216 | 1.11 and 1.07 | -0.0025 and -0.114 | 1.68 and 1.07 | 0.46 and -0.127 | 0.731 and 0.46 | -0.0623 (inactive) and -0.895 (inactive) | 0.617 and 0.881 | 0.414 and 1.14 | -0.233 and 0.267 | 0.437 and 0.874 | -0.72 and 0.0831 | 0.653 and 0.302 |
| C=CCN(CCCCC)C(=O)C1N(c2c(Cl)cccc2CO)C(=O)C2C(C(=O)O)C3C=CC21O3 (stereo not given) | 0.0842 and -0.629 | 0.006 (inactive) and 0.769 (inactive) | -0.456 (inactive) and -0.0109 (inactive) | 0.59 (inactive) and 0.045 (inactive) | -0.445 and -0.75 | 0.31 (inactive) and 0.437 (inactive) | 0.156 and -0.0555 | -2.4 and -2.23 | -0.676 and -0.842 | -0.441 and -0.411 | -0.116 and 0.397 | 0.784 and 0.13 | 0.479 and 1.12 | -0.282 (inactive) and -0.455 (inactive) | -1.35 and -1.3 | -0.607 and -1.18 | -3.02 and -1.91 | -2.09 and -2.23 | -2.91 and -2.56 | -1.96 and -1.99 |
| C=CC[C@H](O)c1ccc(OCCO)cc1 | -0.145 and -1.37 | -0.192 (inactive) and -0.831 (inactive) | -0.228 (inactive) and -0.917 (inactive) | -0.389 (inactive) and -1.19 (inactive) | -0.435 and -2.14 | -0.646 (inactive) and -0.812 (inactive) | -0.0653 and -0.181 | -0.292 and 0.249 | -0.847 and -0.324 | -0.162 and -0.191 | 0.142 and -0.925 | 0.203 and -0.308 | 0.777 and 0.484 | 0.296 (inactive) and 2.7 (inactive) | -0.603 and -0.328 | -0.92 and -2.17 | -0.883 and -0.455 | -0.382 and -0.0904 | -1.06 and -0.251 | 0.149 and 0.677 |
| CC(C)OC(=O)C=C1C[C@@H](c2ccccc2)O[C@@H](c2ccccc2)O1 | 1.5 and 1.54 | -0.023 (inactive) and 0.548 (inactive) | -4.66 (inactive) and -7.08 (inactive) | -0.793 (inactive) and 0.632 (inactive) | 3.33 and 3.12 | 0.551 (inactive) and 0.884 (inactive) | 0.0528 and 0.269 | 1.09 and 0.798 | 1.09 and 1.13 | 0.302 and 0.366 | 0.733 and 1.54 | 0.164 and 0.272 | 0.0614 and 0.847 | 0.0661 (inactive) and 2.56 (inactive) | 1.45 and 1.42 | 1.34 and 1.31 | 0.65 and 0.664 | 1.44 and 1.41 | 0.527 and 0.481 | -0.0632 and 1.05 |
| C=C(C)C(=O)OC[C@@H]1CN2[C@@H](CC[C@@H](C)[C@@H]2c2ccc(Br)cc2)C(=O)O1 | 0.819 | -0.792 (inactive) | -2.7 (inactive) | -1.52 (inactive) | 1.32 | 0.53 (inactive) | -0.247 | 0.314 | 0.259 | 0.0251 | 0.913 | -0.199 | -0.374 | -0.46 (inactive) | 0.634 | 0.399 | 0.263 | 1.08 | 0.872 | 0.984 |
